High-throughput results from PubChem.
DRD3 agonist – activates the human D3 dopamine receptor; P35462; D3R DiscoveRx beta-arrestin cells, luminescence, 90 min; max activation, %; hit rate 0.58% among 410,000; in the data active = max activation above about 30%
Target sequence (P35462 whole entry, looked up): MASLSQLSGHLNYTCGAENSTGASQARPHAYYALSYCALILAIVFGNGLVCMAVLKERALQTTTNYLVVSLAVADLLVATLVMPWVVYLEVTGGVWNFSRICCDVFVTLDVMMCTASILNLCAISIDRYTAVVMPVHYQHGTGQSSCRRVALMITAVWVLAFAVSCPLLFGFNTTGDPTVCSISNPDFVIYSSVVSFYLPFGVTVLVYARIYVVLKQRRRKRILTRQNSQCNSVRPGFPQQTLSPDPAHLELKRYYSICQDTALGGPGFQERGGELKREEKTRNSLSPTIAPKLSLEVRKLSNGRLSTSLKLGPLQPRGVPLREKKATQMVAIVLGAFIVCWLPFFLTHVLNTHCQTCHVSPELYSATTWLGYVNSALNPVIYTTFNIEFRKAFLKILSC
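Agonist-mode cell screen: cells plated at 1500/well and incubated overnight at 37 °C, then exposed to library compounds for 90 min at 37 °C. Detection reagent was added for 30–60 min at room temperature, and luminescence was read.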
D1 agonist – activates the human D1 dopamine receptor | P21728 | HEK293 T-REx D1 cells, calcium flux, agonist mode | activation, % at 2 µM | hit rate 1% among 360,000 | AID 504660; in the data active = activation above about 30%
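Agonism was scored from calcium flux recorded over 180 s (1 read/s) after pintool compound addition, following a 10-cycle baseline. Cells were inducible force-coupled HEK293 TREx D1, plated overnight at 30 C and loaded with no-wash calcium dye.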
D3 antag – blocks the human D3 dopamine receptor; D3R cells, DiscoveRx beta-arrestin luminescence, antagonist mode; active compounds read low; P35462; max response, negative = inhibition, %; hit rate 2.5% among 360,000; in the data active = max response below about -50%; inconclusive = no clear call, values can overlap the other calls
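Cells expressing the human receptor were seeded at 1500 cells/well, incubated overnight at 37 degrees C in 5% CO2, then exposed to library compounds with dopamine controls for 90 minutes at 37 degrees C before luminescent detection.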
D1 PAM – enhances dopamine response at the human D1 receptor. P21728. HEK293 TREx D1 cells, calcium flux, dopamine EC20 potentiation. AID 504651. potentiation, % at 10 µM. hit rate 0.036% among 360,000; in the data active = potentiation above about 30%
D1 antagonist – antagonists of human D1 dopamine receptor. P21728. HEK293 TREx D1 cells, calcium flux, dopamine EC80; active compounds read low. activity change, negative = inhibition, % at 10 µM. hit rate 3.2% among 360,000; in the data active = activity change below about -30%
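Using tetracycline-induced force-coupled D1 Hek293 cells and a calcium dye, signals were followed for 180 s after compound, then for 180 s after EC80 dopamine, to detect inhibitors.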
Large screens that a line does not name were inactive. Compounds with a hit are over-represented: about 6% of the library has one in this group of screens.

CC12CCC=CC1=C(C=O)C1C2CCC2(C)C(O)CCC12 (configuration not stated)	none (no result: D1 agonist, D1 PAM, D1 antagonist)
CC1(C)CC(=O)c2cc(C(=O)Nc3ccccc3Cl)c(=O)n(-c3ccc(Cl)cc3)c2C1	none (no result: D3 antag)
CN(CCO)c1ccc(-c2nn(C)c(=O)c3ccccc23)cc1[N+](=O)[O-]	none
Cc1ccc2c(c1)cc1c(=O)n(CC(=O)N3CCCCC3)nc(C)n12	none (no result: D3 antag)
O=C1NC[C@H](Cc2ccc(O)cc2)N(C[C@H]2CCCN2C[C@H](Cc2ccc(O)cc2)N2C[C@H](Cc3ccc(O)cc3)N(CCc3ccccc3)C(=O)C2=O)C1=O	D3 antag -70.3 (no result: D1 agonist, D1 PAM, D1 antagonist)
O=C(Cn1c(=O)n(Cc2ccc(F)cc2)c(=O)c2sc3ccccc3c21)NCc1ccccc1Cl	none (no result: D3 antag)
CCOc1ccc(N(CC(=O)Nc2ccc3c(c2)OCO3)S(=O)(=O)c2ccccc2)cc1	D1 antagonist -46 (no result: D3 antag)
C/C1=C2N=C(/C=C3N=C(/C(C)=C4\[N-][C@@](C)([C@@H]5N=C1[C@](C)(CCC(=O)NCC(C)OP(=O)(O)O[C@H]1[C@@H](O)[C@@H](n6cnc7cc(C)c(C)cc76)O[C@@H]1CO)[C@H]5CC(N)=O)[C@@](C)(CC(N)=O)[C@@H]4CCC(N)=O)[C@@](C)(CC(N)=O)[C@@H]\3CCC(N)=O)C(C)(C)[C@@H]/2CCC(N)=O.CC(=O)O.[Co] (some centres not stated)	none (no result: D1 agonist, D3 antag, D1 PAM, D1 antagonist)
CC(S)C(=O)NCC(=O)O (configuration not stated)	none (no result: D1 agonist, D3 antag, D1 PAM, D1 antagonist)
CCN(CC)CCNC(=O)c1ccc(NC(=O)c2cc(-c3ccco3)nc3ccccc23)cc1	D1 antagonist -40
CCOc1ccc(N(CCCCO)C(=S)NC(=O)c2ccc(C)c(Br)c2)cc1	DRD3 agonist 35
N#Cc1nc(COc2cccc(Cl)c2)oc1NCCc1ccccc1	none (no result: D3 antag)
COc1cc(/C=C/c2ccc3cccc(O)c3n2)c(Br)cc1O	none (no result: DRD3 agonist, D3 antag)
COc1ccc(-c2cn3cccc(C)c3n2)cc1F	D1 antagonist -37.5
O=C(COC(=O)C1(c2ccccc2F)CCCC1)Nc1ncc(C(F)(F)F)cc1Cl	D1 antagonist -36
CC(=O)c1c(C)n(-c2cccc(Cl)c2)c2ccc(OC(=O)c3ccccc3)cc12	none (no result: D3 antag)
O=C(CNC(=O)c1ccc(Cl)cc1)c1ccc(Cl)cc1	none
Cc1c2ccccc2nc2c(F)c(N(C)C)c(F)c(F)c12	D1 agonist 62
CCCCC(O)CN1CCC(c2ccccc2)CC1 (configuration not stated)	D3 antag -57.3
O=C1NC(=S)/C(=C\c2ccc(-c3ccccc3Cl)o2)S1	none
O=C1NC(c2ccccc2)C(C(=O)c2cccs2)=C1O (configuration not stated)	D3 antag -58
CCOC(=O)c1ccc(NC(=O)CN(c2ccc(C)cc2)S(=O)(=O)c2ccc(OC)cc2)cc1	none (no result: D3 antag)
O=C(CSc1nc2ccccc2n1CC(=O)N1CCOCC1)N1CCCC1	D1 antagonist -32
COc1ccc(S(=O)(=O)NCc2ccc(C(=O)NCCN(C)Cc3ccccc3)cc2)cc1	D3 antag -62 (no result: D1 agonist, D1 PAM, D1 antagonist)
COc1cc(OC)c(NC(=O)C2=C(C)C(=O)OC23CCN(C(C)=O)CC3)cc1Cl	none (no result: D3 antag)
CN1CCN(C2=C(Cl)C(=O)N(CCc3ccccc3)C2=O)CC1	D3 antag -71
COc1ccccc1CNC(=O)C1CCN(S(=O)(=O)c2ccc3[nH]c(=O)ccc3c2)CC1	none (no result: D3 antag)
COc1cc(NS(=O)(=O)c2ccc(NC(=S)NC(=O)C3CCCC3)cc2)nc(OC)n1	D1 antagonist -34.9
CC(=C/c1ccccc1)/C=N/Nc1nc(N2CCCCC2)nc(N2CCCCC2)n1	DRD3 agonist 32
COc1cc(OC)c(NC(=O)C2=C(C)C(=O)OC23CCCCCC3)cc1Cl	D1 antagonist -70 (no result: D3 antag)
Nc1ccc(C(=O)N2CCN(S(=O)(=O)c3ccc(Br)cc3)CC2)cc1[N+](=O)[O-]	D1 antagonist -49
CCCC(c1nnnn1Cc1cccs1)N1CCN(C)CC1 (configuration not stated)	none
COC(=O)c1cc(NC(=O)c2ccccc2)c(=O)oc1C	none
CCOc1ccc(CN2CCC(C(=O)Nc3cccc(-c4ccn[nH]4)c3)CC2)cc1Cl	D1 antagonist -53.3
O=C(O)c1ccc2c(c1Nc1ccccc1)C(=O)c1ccccc1C2=O	D3 antag -56
O=C(COc1ccc(Cl)cc1)OCCNC12CC3CC(CC(C3)C1)C2	none (no result: D1 agonist, D3 antag, D1 PAM, D1 antagonist)
CCOc1ccc(Nc2nnc(SCc3nc4ccccc4c(=O)[nH]3)s2)cc1	D3 antag -62
Cc1ccc(C(=O)Nc2ccc3cn[nH]c3c2)cc1S(=O)(=O)N1CCCCC1	none (no result: D1 antagonist)
O=S(=O)(CS(=O)(=O)c1ccccc1)c1ccccc1	none (no result: D1 agonist, D1 PAM, D1 antagonist)
Cn1cc(CN2CCCC(CO)(Cc3ccccc3)C2)c2ccccc21 (configuration not stated)	D3 antag -50
CCOc1ccc(C2C(C#N)=C(N)SC(N)=C2C#N)cc1OCC	D3 antag inconclusive
COc1cccc(-c2nc(SCC(=O)NCC3CCCO3)c(-c3ccc(Cl)cc3)[nH]2)c1 (configuration not stated)	D1 antagonist -56 (no result: D3 antag)
Clc1ncccc1-c1nc2ccccc2s1	none
Cc1ccc(SCCN2CCN(Cc3ccccc3)CC2)cc1	D3 antag inconclusive
CC1=C(C(=O)Nc2cc(Cl)ccc2C)C2(CCCCC2)OC1=O	D1 agonist 32 (no result: D3 antag)
Cn1c(-c2ccccc2)c(Sc2ccccc2)c2cc(-c3ccc4[nH]ccc4c3)ccc21	none (no result: D1 agonist, D1 PAM, D1 antagonist)
CCOC(=O)Cc1c(C)nc2c(-c3ccc(OC)c(OC)c3)c(C)nn2c1C	none (no result: D3 antag)
CCOC(=O)c1cccc(NC(=O)c2ncoc2-c2ccco2)c1	D1 antagonist -39 (no result: D3 antag)
COc1ccc(-c2nc(/C=C3\C(C)=Nc4ccccc43)c(O)o2)cc1	D1 agonist 33
CN1C(=S)N(c2cccnc2)C(=O)/C1=C\c1ccc(N(C)C)cc1	D1 agonist 91
CC1=C(C(=O)Nc2cccnc2)C(c2cccc(O)c2)n2nc(SCc3ccccc3)nc2N1 (configuration not stated)	none (no result: D3 antag)
O=C(Nc1cccc([N+](=O)[O-])c1)c1ccncc1	none
CCc1nc(-c2cc(S(=O)(=O)N3CCN(c4ccccc4F)CC3)ccc2OC)no1	none (no result: D3 antag)
CN(C)CC(=O)Nc1ccc2c(c1)[C@H]1C[C@H](CC(=O)NCc3ccc4c(c3)OCO4)O[C@H](CO)[C@H]1O2	none (no result: D1 agonist, D1 PAM, D1 antagonist)
O=C(Nc1nccs1)C1CC=CCC1 (configuration not stated)	none
COc1ccc(S(=O)(=O)Nc2ncccn2)cc1	D1 antagonist -44
CC1=C/C(=C(/c2ccc(O)c(C)c2)c2ccccc2S(=O)(=O)O)C=CC1=O	D3 antag -56
Cc1ccc(CSCC(=O)N(C)CC(=O)Nc2ccccc2Cl)cc1	D1 antagonist -33
Cc1c(Br)cccc1NC(=O)C1(C)CCN1Cc1ccc(OC(C)C)cc1 (configuration not stated)	none (no result: D1 agonist, D1 PAM, D1 antagonist)
O=C(CSc1ccccc1C(=O)N1CCN(c2ccccc2)CC1)N1CCCC1	D1 antagonist -44
